Reference: PubChem BioAssay
Several values for one entry are separate records, joined by “and”; a condition that tells them apart may be missing. Identical values can stand only once. Activity calls are given as the source filed them.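 Rule for the calls, unless noted: active = inhibition at or above 50% relative to wild type and mutant plate controls; inactive = inhibition below 50%.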

Key:
[1] = inhibitors of TNFa-induced NFkB p65 translocation, primary screen, imaging, HUVEC, MLSMR starter and 10KST1 sets (AID 438;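 active = inhibition above 20% together with a positive visual image hit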;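 note: compound added about 3h40 before a 20 min TNFalpha stimulation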;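 for inhibition: signal is the nuclear over cytoplasmic p65 intensity ratio per well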); settings: HUVEC TNFa-induced p65 nuclear translocation; cell count: measured here: nuclei count (cytotoxicity indicator), at 2.08 µM; inhibition: at 2 µM, stronger effect = higher value, 0% TNFa-plus-vehicle, 100% no-TNFa wells
[2] = reduction of polyQ htt aggregates in cells – imaging, exon1htt(103Q)mCFP cells, high-content imaging, primary screen (AID 483;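 active = visual image review flags a hit and inhibition of aggregation exceeds 20%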;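 note: compound exposure lasted 3 days before fixation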;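 for nuclei count: percent of the per-plate median nuclei count of sample wells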); settings: exon1htt(103Q)mCFP cell line, aggregate imaging, at 2 µM; inhibition of aggregation: stronger effect = higher value; nuclei count: measured here: cell count, toxicity
[3] = endothelial E-selectin expression blockers – imaging, HUVEC, immunofluorescence, MLSMR starter and 10KST1 sets, primary screen (AID 487;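 active = visually confirmed hit in the image check and inhibition above 20%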;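 for inhibition: signal is fraction of cell area covered by stained E-selectin grains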;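 for nuclei count: 100% = median nuclei count of all wells on the same plate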); settings: HUVEC TNFalpha-induced E-selectin immunofluorescence imaging, at 2 µM; inhibition: stronger effect = higher value; nuclei count: measured here: cell number, toxicity
[4] = Primary imaging screen for DUSP6 inhibitors that restore phospho-Erk in transfected HeLa cells, chemical complementation (AID 609;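 active = compounds giving at least 50% inhibition in the cell-based MKP-3 phosphatase rescue imaging test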;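 for inhibition: phospho-Erk level distribution per well compared with pooled transfected vehicle control wells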); settings: HeLa MKP-3 transfected, phospho-Erk imaging KS statistic, at 10 µM, cells stimulated with TPA for 15 min
[5] = biological target: Dual specificity protein phosphatase 6 (Homo sapiens) (UniProt Q16828); experiment: as above; settings: HeLa MKP-3 transfected, phospho-Erk imaging KS statistic; at 10 µM; stronger effect = higher value; cells stimulated with TPA for 15 min
[6] = biological target: Voltage-gated potassium channel subunit beta-2 (Rattus norvegicus) (UniProt P62483); experiment: inhibitors of rat Kvbeta2 reductase activity – biochemical, NADPH fluorescence, primary screen (AID 622;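 active = fluorescence slope higher than the sample average by over 3 SD, cut at about -0.22 in these data, passing the limit was not always enough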;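 note: slope of raw intensity against log time taken from 70 to 1610 s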); settings: recombinant KvBeta, 4-cyanobenzaldehyde reduction, at 10 µM, stronger effect = higher value
[7] = biological target: Voltage-gated potassium channel subunit beta-2 (Rattus norvegicus) (UniProt P62483); experiment: enhancers of rat Kvbeta2 NADPH turnover – biochemical, NADPH fluorescence, primary screen (AID 623;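 active = NADPH fluorescence slope more negative than the mean of all samples by about 3 SD, 99.7% confidence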;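 note: fluorescence intensity change per second fitted from 20 to 320 s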); settings: Recombinant KvBeta, NADPH fluorescence decrease slope, 10 min; at 10 µM; stronger effect = lower value
[8] = biological target: Alpha-2C adrenergic receptor (Homo sapiens) (UniProt P18825); experiment: compounds altering alpha2C-coupled GIRK flux – cell-based, HEK293 alpha2C/GIRK1/2, thallium flux, primary screen (AID 624;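 active = fluorescence slope after compound addition differing from the mean of all screened samples at 99.7% confidence, in either direction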;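 note: slope of fluorescence ratio to pre-addition baseline per second over 15 to 24 s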); settings: thallium flux BTC fluorescence, at 10 µM, actives lie on both sides
[9] = inhibitors of larval lipid processing in zebrafish, primary screen, whole organism, PED6 fluorescence, gall bladder and intestine (AID 686;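 active = a full or partial loss of lipid-probe fluorescence in the fish gall bladder, intestine or both, judged by eye; inactive = no fluorescence loss, or compound toxic to the fish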;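 note: larvae 5 to 7 days old with five fish per well; signal comes from phospholipase A2 cleavage of quenched PED6 carried via bile; overnight exposure to compound and PED6 before scoring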); settings: Zebrafish larvae PED6 lipid processing, fluorescence scoring; screened at 20 µM (by protocol)
[10] = loss of swimming-algae plug formation – whole organism, Chlamydomonas reinhardtii, WT vs cilia-less mutant, absorbance, 96-well, primary screen (AID 463189); settings: Chlamydomonas reinhardtii gravitaxis, OD600 absorbance, 2 days; at 10 µM; stronger effect = higher value;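 note: 0% = wild type cc124 cells in DMSO and 100% = ciliumless bld1 mutant cells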
[11] = blockers of RIG-like receptor reporter activation – cell-based, Sendai virus stimulus, luciferase, 10K MLSCN set, TLR/RLR signaling modifier project, primary screen (AID 602276;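 active = inhibition at or above 50% at 10 µM; inactive = inhibition below 50%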;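 note: firefly luciferase from ISG56 promoter only with Renilla not read in this screen; 0% = Sendai virus plus DMSO and 100% = medium plus DMSO without virus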); settings: HEK293 RL24 IRF3 luciferase reporter, at 10 µM, stronger effect = higher value
[12] = TLR3 IRF3 reporter activation blockers – cell-based, poly I:C stimulus, luciferase, 10K MLSCN set, primary screen (AID 602277;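 active = inhibition of the reporter signal at or above 50%; inactive = inhibition below 50%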); settings: HEK293-TLR3 RL24 IRF3 luciferase reporter, at 10 µM, stronger effect = higher value
[13] = biological target: Muscarinic acetylcholine receptor M4 (Homo sapiens) (UniProt P08173); experiment: M4-linked GIRK flux change, two-sided – cell-based, HEK293 M4/GIRK, thallium flux, BTC-AM, M4 allosteric agonist project, primary screen (AID 625;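 active = fluorescence slope after compound addition differing from the mean of all tested samples at 99.7% confidence, mostly higher but some lower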;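 note: thallium influx through GIRK channels coupled to M4 in HEK293 cells with BTC-AM dye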); settings: at 10 µM, actives lie on both sides
[14] = measured here: cell density z-score
[15] = measured here: nuclear c-Myc green intensity z-score
[16] = measured here: nuclear pErk red intensity z-score, stronger effect = higher value

Dual specificity protein phosphatase 6 (Homo sapiens), sequence (Q16828 whole entry, looked up): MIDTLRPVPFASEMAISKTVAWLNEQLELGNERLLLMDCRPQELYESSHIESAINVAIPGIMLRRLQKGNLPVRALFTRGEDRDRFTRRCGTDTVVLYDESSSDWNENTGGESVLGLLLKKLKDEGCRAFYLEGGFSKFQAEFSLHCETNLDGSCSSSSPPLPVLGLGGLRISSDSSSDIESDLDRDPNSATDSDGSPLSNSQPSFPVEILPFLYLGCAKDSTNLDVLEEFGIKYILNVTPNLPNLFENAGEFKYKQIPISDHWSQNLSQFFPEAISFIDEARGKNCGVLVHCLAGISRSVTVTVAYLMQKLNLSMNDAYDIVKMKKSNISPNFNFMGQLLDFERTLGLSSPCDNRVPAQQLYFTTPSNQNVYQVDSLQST
Voltage-gated potassium channel subunit beta-2 (Rattus norvegicus), sequence (P62483 whole entry, looked up): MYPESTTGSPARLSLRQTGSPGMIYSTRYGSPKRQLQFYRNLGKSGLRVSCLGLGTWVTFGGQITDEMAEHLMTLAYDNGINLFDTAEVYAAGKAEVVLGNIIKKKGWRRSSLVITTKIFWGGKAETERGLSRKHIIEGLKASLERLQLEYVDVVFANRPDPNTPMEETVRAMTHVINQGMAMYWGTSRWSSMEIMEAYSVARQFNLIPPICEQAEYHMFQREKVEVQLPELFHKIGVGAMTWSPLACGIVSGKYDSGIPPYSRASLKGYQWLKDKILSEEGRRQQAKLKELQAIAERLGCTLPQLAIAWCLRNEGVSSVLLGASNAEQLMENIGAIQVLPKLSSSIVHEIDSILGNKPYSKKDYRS
Alpha-2C adrenergic receptor (Homo sapiens), sequence (P18825 whole entry, looked up): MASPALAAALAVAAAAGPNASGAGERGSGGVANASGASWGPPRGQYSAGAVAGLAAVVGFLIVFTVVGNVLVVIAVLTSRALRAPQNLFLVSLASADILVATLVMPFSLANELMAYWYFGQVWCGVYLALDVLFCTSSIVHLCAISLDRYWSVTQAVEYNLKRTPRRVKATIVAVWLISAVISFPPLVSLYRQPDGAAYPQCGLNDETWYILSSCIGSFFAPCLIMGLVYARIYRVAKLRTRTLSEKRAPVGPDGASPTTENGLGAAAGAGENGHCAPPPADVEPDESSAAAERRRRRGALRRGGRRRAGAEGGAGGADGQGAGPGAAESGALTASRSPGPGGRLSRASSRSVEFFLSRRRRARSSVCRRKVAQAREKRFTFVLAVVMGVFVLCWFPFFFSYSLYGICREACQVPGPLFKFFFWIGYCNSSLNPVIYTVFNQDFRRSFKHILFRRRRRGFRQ
Muscarinic acetylcholine receptor M4 (Homo sapiens), sequence (P08173 whole entry, looked up): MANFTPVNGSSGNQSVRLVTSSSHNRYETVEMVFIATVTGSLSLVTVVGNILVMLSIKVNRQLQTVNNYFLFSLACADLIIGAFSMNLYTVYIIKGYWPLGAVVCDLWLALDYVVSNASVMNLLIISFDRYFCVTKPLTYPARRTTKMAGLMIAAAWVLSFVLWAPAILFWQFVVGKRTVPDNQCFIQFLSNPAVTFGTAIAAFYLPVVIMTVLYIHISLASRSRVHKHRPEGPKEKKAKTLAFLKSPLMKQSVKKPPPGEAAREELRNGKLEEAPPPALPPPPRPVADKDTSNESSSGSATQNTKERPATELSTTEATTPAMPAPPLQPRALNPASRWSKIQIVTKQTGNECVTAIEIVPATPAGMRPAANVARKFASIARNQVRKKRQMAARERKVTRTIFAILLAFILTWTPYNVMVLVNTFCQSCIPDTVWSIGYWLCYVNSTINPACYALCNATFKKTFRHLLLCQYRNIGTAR

SMILES	cell count [1]	inhibition [1]	inhibition of aggregation [2]	nuclei count [2] [%]	inhibition [3]	nuclei count [3] [%]	z-score [4, 14]	z-score [4, 15]	z-score [4, 16]	inhibition [5]	fluorescence slope [6]	NADPH fluorescence slope [7]	slope [8]	outcome [9]	inhibition [10]	inhibition [11]	inhibition [12]	fluorescence slope [13]
COc1cc(/C=C/C(=O)CC(=O)/C=C/c2ccc(O)c(OC)c2)ccc1O	581	-5.9% (inactive)	-6.4% (inactive)	105	-31.2% (inactive)	119	-0.124	0.198	0.203	-8.38% (inactive)	-0.185 (active)	-1.1e-05 (inactive)	0.0285 (active)	inactive	102% (active)	7.07% (inactive)	6.1% (inactive)	–
COc1ccc(/C=C/C(=O)Nc2ccccc2C(=O)O)cc1OC	476	-4.9% (inactive)	-20.4% (inactive)	103	-112% (inactive)	128	0.437	-0.319	-0.448	15.3% (inactive)	-0.492 (inactive)	-8.1e-05 (inactive)	0.0062 (inactive)	inactive	3.58% (inactive) and -6.51% (inactive)	16.4% (inactive)	23.3% (inactive)	–
Cc1ccc(-n2c(N)c(C(N)=O)sc2=S)cc1	560	-7.1% (inactive)	-1.4% (inactive)	104	-12.7% (inactive)	146	-0.361	-1.13	1.48	-1.98% (inactive)	-0.427 (inactive)	-2.9e-05 (inactive)	0.00443 (inactive)	inactive	21.1% (inactive)	2.77% (inactive)	15.4% (inactive)	0.00756 (inactive)
CCOC(=O)CC(=O)CSc1[nH]c(=O)cc(C)c1C#N	653	-6% (inactive)	5.4% (inactive)	96.3	28.4% (inactive)	132	-1.3	0.221	-0.165	11% (inactive)	-0.403 (inactive)	-6.7e-05 (inactive)	0.0053 (inactive)	inactive	6.76% (inactive)	3.57% (inactive)	10% (inactive)	–
Cc1nc(SC2C=CS(=O)(=O)C2)n[nH]1 (stereo unspecified)	427	-0.8% (inactive)	10.8% (inactive)	98.1	-43.2% (inactive)	139	-0.37	0.156	1.24	-6.86% (inactive)	-0.482 (inactive)	-0.000222 (inactive)	0.00468 (inactive)	inactive	-12% (inactive)	14.6% (inactive)	18.4% (inactive)	–
